# Laboratory results reported in PubChem BioAssay (NCATS).
# Records with an inconclusive call do not appear. A call without a number means that no potency is given here. Active and inactive are the calls of the source. Calls follow the shape of the dose curve; as a rule, active = well fitted inhibition curve with a large enough effect; inconclusive = small, poorly fitted or top-dose-only effect; inactive = flat fitted curve, though single readings scatter.
# Molecular target: Calcium and integrin-binding protein 1 (Homo sapiens) (UniProt Q99828)
# Test: Primary qHTS for Identification of Calcium Integrin Binding Protein 1 (CIB1) Competitor (AID 1508620);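 also: GST tagged CIB1 binding a fluorescein labelled alphaIIb integrin peptide tracer; top concentration of the series differs between compounds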
# Details: CIB1-GST / FITC-alphaIIb peptide fluorescence polarization; series mostly up to 114 µM
# In short: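 CIB1-GST (1 uM final) and compound incubated 15 min at room temperature before adding FITC-alphaIIb peptide tracer (100 nM final). Competition for binding read by fluorescence polarization (ex 480, em 540) after another 15 min at room temperature.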
# Calcium and integrin-binding protein 1 (Homo sapiens), sequence (Q99828 whole entry, looked up): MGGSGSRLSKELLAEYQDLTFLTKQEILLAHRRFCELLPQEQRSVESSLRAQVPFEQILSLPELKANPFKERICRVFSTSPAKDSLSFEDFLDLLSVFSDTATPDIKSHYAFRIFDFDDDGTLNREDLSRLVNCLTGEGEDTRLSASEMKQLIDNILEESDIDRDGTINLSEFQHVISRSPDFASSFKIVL
row,Compound,Potency
1,CC(C)CC1NC(=O)C(C)NC(=O)C(CC(C)C)OC(=O)CCCNC1=O (stereo not given),inactive
2,CC1=C(COC2OC(CO)C(O)C(O)C2O)C(C(CO)C(=O)O)CC1 (stereo not given),inactive
3,COc1cc(O)c([C@@H](CC(=O)N2CC(C)CC(C)C2)c2ccc3c(c2)OCO3)c(OC)c1 (stereo not given in full),inactive
4,C=C1C(=O)OC2C1C(O)CC1(C)C(O)CCC(C=O)C21 (stereo not given),inactive
5,Oc1ccc(CNc2ccccc2F)c2cccnc12,inactive
6,CC/C=C\C/C=C\C/C=C\CCCCCCCC(=O)OCC(O)COC1OC(CO)C(O)C(O)C1O (stereo not given),inactive
7,C=C(C)C(=O)O[C@H]1CC2=CC(C/C(C)=C\[C@H]3OC(=O)C(=C)[C@H]13)OC2=O (stereo not given in full),inactive
8,C(#Cc1nc2ncccc2nc1OCCN1CCCC1)c1ccccc1,inactive
9,COC(=O)CC(C)(O)CC(=O)OCc1ccc(O[C@@H]2O[C@H](CO)[C@@H](O)[C@H](O)[C@H]2O)cc1 (stereo not given in full),inactive
10,O=C(c1ccc(/C=C/c2n[nH]c3ccccc23)cc1)N1CCNCC1,inactive
11,CN(C)CCn1cc(S(=O)(=O)c2cccc(F)c2)c2cccnc21,inactive
12,CCOc1ccc(S(=O)(=O)n2c(C)nc3ccccc32)cc1,inactive
13,C[C@@H]1C(=O)OC[C@H]2C(C(=O)O)=C[C@@H]3CC(C)(C)C[C@]312,inactive
14,C=C1[C@H](OC(C)=O)[C@H]2[C@@H](OC(C)=O)[C@](C)(OC(C)=O)C[C@]2(OC(C)=O)C(=O)[C@H](C)/C=C/C(C)(C)C(=O)[C@H](OC(=O)C(C)C)[C@H]1OC(C)=O,inactive
15,CC(O)/C=C/C1(O)C(C)C(O[C@@H]2O[C@H](CO)[C@@H](O)[C@H](O)[C@H]2O)C(O)CC1(C)C (stereo not given in full),inactive
